Assay outcomes as filed in PubChem BioAssay.
Y pestis TopoI = blocks Yersinia pestis topoisomerase I activity | Y. pestis Topo-I cleavage product accumulation, plate reader | activity, % at 10 µM | 360,000 compounds, 0.064% hits | AID 504884; in the data active means activity above about 50%, passing the limit was not always enough
Mtb BioA inh = BioA (M. tuberculosis) enzyme inhibition; purified M. tuberculosis BioA enzyme, plate reader; inhibition, % at 9.99 µM; 360,000 compounds, 0.096% hits; AID 602481; in the data active means inhibition above about 40%
CCHF vOTU inh-1 = blocks the CCHF virus ovarian tumor domain protease; inhibition, % at 11.5 µM; CCHFV vOTU protease, Pep-AMC fluorescence; 370,000 compounds, 0.55% hits; AID 651958; further: 0% = vehicle wells with enzyme and 100% = no enzyme wells
BJeLR lethal = kills HRASV12-expressing BJeLR cells | AID 1554 | inhibition, % (concentration not given with the values) | BJeLR (HRASV12) viability, CellTiter-Glo ATP luminescence, 48 h | 300,000 compounds, 0.17% hits; in the data active means inhibition above about 50%
RecA splice inh = Mtb RecA intein splicing inhibition; P9WHJ3; cell-free RecA intein splicing, fluorescence; inhibition, % (concentration not given with the values); 290,000 compounds, 0.75% hits; AID 2221; in the data active means inhibition above about 30%;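 further: 0% = vehicle wells and 100% = reference inhibitor control wells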
Target sequence (P9WHJ3 whole entry, looked up, canonical isoform): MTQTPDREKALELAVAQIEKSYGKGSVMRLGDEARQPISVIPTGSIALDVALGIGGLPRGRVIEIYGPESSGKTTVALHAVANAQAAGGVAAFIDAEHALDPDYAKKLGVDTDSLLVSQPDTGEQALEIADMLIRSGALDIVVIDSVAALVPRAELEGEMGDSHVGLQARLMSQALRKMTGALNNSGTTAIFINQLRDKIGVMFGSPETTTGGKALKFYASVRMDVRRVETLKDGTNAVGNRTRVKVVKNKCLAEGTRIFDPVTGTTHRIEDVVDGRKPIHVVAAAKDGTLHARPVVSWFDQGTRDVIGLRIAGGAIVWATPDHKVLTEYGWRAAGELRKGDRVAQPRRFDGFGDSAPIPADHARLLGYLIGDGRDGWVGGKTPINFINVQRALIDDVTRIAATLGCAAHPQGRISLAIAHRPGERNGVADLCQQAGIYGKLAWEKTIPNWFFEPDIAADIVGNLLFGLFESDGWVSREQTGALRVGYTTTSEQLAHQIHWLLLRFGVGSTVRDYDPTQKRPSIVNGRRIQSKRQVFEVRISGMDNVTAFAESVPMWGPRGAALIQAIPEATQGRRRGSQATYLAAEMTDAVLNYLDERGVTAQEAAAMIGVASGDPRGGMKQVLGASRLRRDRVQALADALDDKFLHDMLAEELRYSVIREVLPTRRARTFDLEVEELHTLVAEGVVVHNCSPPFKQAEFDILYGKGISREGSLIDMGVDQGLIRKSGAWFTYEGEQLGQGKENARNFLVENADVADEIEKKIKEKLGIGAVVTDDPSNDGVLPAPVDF
Mtb bLac sens = beta-lactam sensitization of Mtb H37Rv; 330,000 compounds, 0.27% hits; AID 434955; M. tuberculosis H37Rv growth with meropenem, percent inhibition; inhibition, % at 25 µM; call rule not given here;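 further: growth measured after seven days incubation then overnight dye step; 0% = bacteria only wells and 100% = bacteria with antibiotic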
CCHF vOTU inh-2 = confirmation of CCHF virus vOTU protease inhibitors | Recombinant CCHFV vOTU, Pep-AMC fluorescence | AID 686976 | 1,900 compounds, 17% hits | inhibition, % at 11.5 µM | shares compounds with CCHF vOTU inh-1
An asterisk follows results filed as active; ? = inconclusive; nt = no result shown. This is a sample that favours compounds with a hit; in the whole collection about 1.1% have one here. Unless noted, no stated cut-off is given here; in the data, active means inhibition above about 30%; inactive means the rest.

SMILES	Y pestis TopoI	Mtb BioA inh	CCHF vOTU inh-1	BJeLR lethal	RecA splice inh	Mtb bLac sens	CCHF vOTU inh-2
COc1ccc(N=NC2=C(O)CC(C)(C)CC2=O)cc1	-0.4	-0.8	31.7*	-1.6	-0.8	0.5	3.7
CN1CCN(C(=O)[C@@H]2[C@@H](CO)[C@@H]3Cn4c(ccc(-c5cncnc5)c4=O)[C@@H]3N2CC2CCCC2)CC1	nt	-0.2	nt	nt	nt	nt	nt
CC(NC(=O)Nc1ccc(O)cc1)(C(F)(F)F)C(F)(F)F	1.0	-2.2	52.1*	2.2	-6.3	-10.8	-2.4
C=CCn1c(COc2ccccc2)nnc1SCC(=O)c1ccc(OC)cc1	nt	nt	11.3	nt	nt	nt	nt
NC(=O)CC(NC(=O)Cc1ccc(Br)cc1)c1ccc(NCCN2CCCC2)c([N+](=O)[O-])c1 (stereo unspecified)	-14.4	2.7	34.5*	1.6	-0.5	-8.8	-14.4
COc1cccc(CNC(=O)C[C@@H]2C=C[C@H](NS(=O)(=O)c3ccccc3OC)[C@H](CO)O2)c1	nt	3.9	nt	nt	nt	nt	nt
C[C@H]1CN([C@@H](C)CO)C(=O)c2cc(NC(=O)Nc3cccc4ccccc34)ccc2O[C@@H]1CN(C)Cc1ccc(C(=O)Nc2ccccc2N)cc1	nt	-2.2	nt	nt	nt	nt	nt
C[C@@H]1CN([C@H](C)CO)C(=O)CCCn2cc(nn2)CO[C@@H]1CN(C)C(=O)Nc1ccc(C(F)(F)F)cc1	nt	0.5	nt	nt	nt	nt	nt
CCOC(=O)/C=C(\C)Sc1cc(O)c2ccccc2c1O	-15.9	0.0	111.3*	nt	nt	nt	98.0*
CN(C)c1ccc(/C=C/c2nc3ccccc3c(=O)n2CCO)cc1	19.0	-13.0	29.6*	4.5	-4.8	5.8	-5.1
Oc1cc(CNCc2ccccc2)c(O)cc1CNCc1ccccc1	-12.6	-0.9	43.4*	nt	nt	nt	-1.5
O=S(=O)(c1ccc(Br)cc1Cl)N1CCN(CCO)CC1	-5.9	-1.4	0.7	0.3	nt	2.0	nt
O=C(Cc1ccc2cccnc2c1)c1ccc(O)cc1O	8.3	1.2	48.1*	-8.4	-1.3	13.6	-6.0
COc1ccc(-c2ccc(OC)c([C@H]3[C@@H]4C=CCC[C@@]4(C)C(=O)N3Cc3ccccc3)c2)cc1OC	26.2	-0.7	16.5	-5.5	8.7	94.5	nt
CC(NC(=O)CCNS(=O)(=O)c1ccccc1)c1ccccc1 (stereo unspecified)	2.4	0.3	4.6	-5.2	-2.9	-0.6	nt
Cc1ccc(S(=O)(=O)N(C)C[C@@H]2OCCCC[C@H](C)Oc3ccc(NC(=O)C4CCCCC4)cc3C(=O)N([C@H](C)CO)C[C@H]2C)cc1	nt	-2.6	nt	nt	nt	nt	nt
COc1ccccc1C(=O)N1CCCC(C)(C(=O)NS(=O)(=O)C2CC2)C1 (stereo unspecified)	0.1	0.1	30.1*	nt	nt	nt	-18.0
Cc1ccc(NC(=S)NNc2ccc([N+](=O)[O-])cc2S(=O)(=O)Nc2ccccc2C(=O)O)cc1C	-21.4	3.1	21.1	10.8	22.8	0.7	nt
C[C@@H]1CN([C@H](C)CO)C(=O)c2cc(NC(=O)Nc3ccc(F)cc3)ccc2O[C@@H]1CN(C)S(=O)(=O)c1cn(C)cn1	nt	1.3	nt	nt	nt	nt	nt
O=C1NC[C@@H](CCCCN2C[C@H](Cc3ccc(O)cc3)N(CCC3CCCCC3)C(=O)C2=O)N(CC2CCCCC2)C1=O	nt	nt	35.1*	nt	nt	nt	-12.7
C[C@H]1CN([C@@H](C)CO)S(=O)(=O)c2ccc(C#CC(C)(C)O)cc2O[C@@H]1CN(C)Cc1ccc(-c2ccccc2)cc1	nt	8.6	nt	nt	nt	nt	nt
CC(C)NC(=O)N(C)C[C@@H]1Oc2ccc(NC(=O)Cc3cn(C)c4ccccc34)cc2CC(=O)N([C@H](C)CO)C[C@H]1C	nt	-1.7	nt	nt	nt	nt	nt
CC(C)NC(=O)Nc1cccc2c1O[C@H](CN(C)S(=O)(=O)c1cccs1)[C@@H](C)CN([C@@H](C)CO)C2=O	nt	-1.0	nt	nt	nt	nt	nt
O=C1N/C(=N/Nc2ccccc2)S/C1=C\c1ccccc1	-10.4	0.9	32.1*	13.9	11.2	82.5	9.4
CC(C)NC(=O)Nc1ccc2c(c1)C(=O)N([C@@H](C)CO)C[C@H](C)[C@@H](CN(C)CC1CCCCC1)OCCCC[C@H](C)O2	nt	0.3	nt	nt	nt	nt	nt
SMILES	Y pestis TopoI	Mtb BioA inh	CCHF vOTU inh-1	BJeLR lethal	RecA splice inh	Mtb bLac sens	CCHF vOTU inh-2
COC(=O)C1=C(c2ccc(OC(F)(F)F)cc2)C[C@@H]2CC[C@H]1N2C(=O)NCCOc1ccccc1	3.0	2.1	30.5*	nt	nt	-3.6	10.0
O=C(N[C@H]1CC[C@@H](CC(=O)N2CCOCC2)O[C@H]1CO)c1cccc(F)c1	nt	0.4	nt	nt	nt	nt	nt
COc1cccc(CNC(=O)CSCc2cnn(-c3ccccc3)c2-n2cccc2)c1	10.7	nt	36.4*	-8.9	10.6	-4.8	7.0
C[C@@H]1CN([C@@H](C)CO)C(=O)c2cc(NC(=O)Nc3ccc4c(c3)OCO4)ccc2O[C@@H]1CN(C)C(=O)Nc1ccccc1	nt	-1.2	nt	nt	nt	nt	nt
CCOC(=O)C1CCN(Cc2oc(CO)cc(=O)c2O)CC1	-1.0	-0.3	41.3*	1.7	nt	?	-13.3
CCN(CC)S(=O)(=O)c1cc(NC(=O)CN2C(=O)NC(C)(c3ccccc3)C2=O)ccc1C (stereo unspecified)	8.3	0.0	34.2*	8.5	3.4	-1.0	3.7
Cc1noc(C)c1NC(=O)N(C)C[C@H]1OCCCC[C@H](C)Oc2ccc(NS(C)(=O)=O)cc2C(=O)N([C@@H](C)CO)C[C@H]1C	nt	-3.0	nt	nt	nt	nt	nt
O=C(Nc1sc2c(c1C(=O)O)CCCCC2)c1ccccc1F	-2.5	nt	36.5*	5.5	-1.6	-2.3	-4.8
COc1ccccc1/C=C1\SC(=S)N(CC(=O)NC2CCS(=O)(=O)C2)C1=O (stereo unspecified)	20.6	nt	31.1*	2.6	1.5	-5.1	-0.1
C/C(=C\c1ccco1)C1C(C#N)=C(N)Oc2n[nH]c(-c3ccc(C)cc3)c21 (stereo unspecified)	1.3	-2.5	4.5	0.4	21.0	-1.6	nt
OCCOCCN1CCN(C2=Nc3ccccc3Sc3ccccc32)CC1	19.3	1.0	0.7	1.9	-1.2	nt	nt
CCC(=O)N[C@H]1CC[C@H](CCNC(=O)Nc2ccc(C(F)(F)F)cc2)O[C@@H]1CO	nt	0.7	nt	nt	nt	nt	nt
CCN(C(=O)CSc1nnc(SC(C)C)s1)C1CCS(=O)(=O)C1 (stereo unspecified)	4.9	0.9	37.2*	nt	nt	-1.5	-11.1
COc1nccnc1NS(=O)(=O)c1ccc(NC(=S)NC(=O)/C=C/c2ccc(F)cc2)cc1	2.5	nt	38.2*	-6.3	0.9	-3.8	-14.2
COc1ccc(NC(=O)N(C)C[C@H]2OCCCC[C@H](C)Oc3ccc(NC(=O)Nc4ccc(F)cc4)cc3C(=O)N([C@@H](C)CO)C[C@@H]2C)cc1	nt	0.2	nt	nt	nt	nt	nt
C[C@H](CO)N1C[C@H](C)[C@H](CN(C)S(=O)(=O)c2cccs2)OCCCC[C@H](C)Oc2ccc(NS(=O)(=O)c3cn(C)cn3)cc2C1=O	nt	0.4	nt	nt	nt	nt	nt
CC1(C)CC(=O)C(N=Nc2ccc(Br)cc2)=C(O)C1	-7.0	-1.1	-0.1	11.8	1.8	-6.5	nt
C=CCC[C@H](Cc1ccc(F)cc1)C(=O)OC[C@@H](Cc1c[nH]c2ccccc12)NC(=O)[C@@H](CC=C)CC(=O)N(CCO)Cc1ccccc1	38.3	2.2	32.1*	nt	nt	3.1	7.9
C[C@H]1CN([C@@H](C)CO)S(=O)(=O)c2ccc(/C=C/c3ccccc3)cc2O[C@@H]1CN(C)Cc1cncnc1	nt	1.3	nt	nt	nt	nt	nt
COc1ccc(S(=O)(=O)Nc2ccc3c(c2)C(=O)N([C@H](C)CO)C[C@@H](C)[C@@H](CN(C)Cc2ccccc2)OCCCC[C@@H](C)O3)cc1	nt	5.3	nt	nt	nt	nt	nt
COc1ccccc1S(=O)(=O)N1CC[C@H]2[C@H](CO)Nc3ccc(-c4ccccc4)cc3[C@H]21	nt	9.6	nt	nt	nt	nt	nt
